What was measured:
Experiment in all cases: PBM binding z-score (relative to random genomic background probes); higher = stronger binding; sequences stand for … in GC…GCGATTGACAGCGTAGAATGAAGG
[1] = system: FXR:RXRa (NR concentration 270 nM, RXRa partner concentration 90 nM)
In short: (§1)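 Probes were double-stranded and carried 34-nt variable regions with direct-repeat seeds, single-nucleotide variants, half-site ablations and random human genomic background sequences, printed on custom Agilent 4×180K protein-binding microarrays. Arrays were incubated 1 h with ligand-free nuclear receptor dimers in PBS pH 7.4, 2% milk, 0.02% Triton X-100, 1 mM DTT, 0.2 mg/mL BSA and 0.4 mg/ml salmon testes DNA. Antibodies against each partner (one per run) detected binding, and scanned fluorescence was regression-normalized. Binding z-scores use the random background probes as reference.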

[2] = system: LXRa:RXRa (NR concentration 270 nM, RXRa partner concentration 90 nM)
In short: as §1

[3] = system: LXRa homodimer (NR concentration 270 nM)
In short: as §1

[4] = system: LXRb:RXRa (NR concentration 270 nM, RXRa partner concentration 90 nM)
In short: as §1

[5] = system: LXRb homodimer (NR concentration 270 nM)
In short: as §1

[6] = system: PPARa:RXRa (NR concentration 270 nM, RXRa partner concentration 90 nM)
In short: as §1

[7] = system: PPARg:RXRa (NR concentration 180 nM, RXRa partner concentration 90 nM)
In short: as §1

[8] = system: PPARg:RXRa 270nM:90nM, anti-RXR (NR concentration 270 nM, RXRa partner concentration 90 nM)
In short: as §1

[9] = system: PPARg:RXRa 30nM:10nM, anti-RXR (NR concentration 30 nM, RXRa partner concentration 10 nM)
In short: as §1

[10] = system: PPARg:RXRa 90nM:30nM, anti-RXR (NR concentration 90 nM, RXRa partner concentration 30 nM)
In short: as §1

[11] = system: PPARg:RXRa DBDmut IVT, anti-RXR (DBD mutation: RXRa K156A/R161A, NR concentration 270 nM, RXRa partner concentration 90 nM)
In short: as §1

[12] = system: PPARg:RXRa IVT, anti-PPARg (NR concentration 270 nM, RXRa partner concentration 90 nM)
In short: as §1

[13] = system: PPARg DBDmut:RXRa IVT, anti-PPARg (DBD mutation: PPARg1 K132A/R137A, NR concentration 270 nM, RXRa partner concentration 90 nM)
In short: as §1

[14] = system: PPARg DBDmut IVT, anti-PPARg (DBD mutation: PPARg1 K132A/R137A, NR concentration 270 nM)
In short: as §1

[15] = system: PPARg homodimer (NR concentration 180 nM)
In short: as §1

[16] = system: PXR:RXRa (NR concentration 270 nM, RXRa partner concentration 90 nM)
In short: as §1

[17] = system: PXR homodimer (NR concentration 270 nM)
In short: as §1

[18] = system: RARa:RXR (NR concentration 270 nM, RXRa partner concentration 90 nM)
In short: as §1

[19] = system: RARa homodimer (NR concentration 270 nM)
In short: as §1

[20] = system: RARb:RXRa (NR concentration 270 nM, RXRa partner concentration 90 nM)
In short: as §1

Sequence | PBM binding z-score [1] | PBM binding z-score [2] | PBM binding z-score [3] | PBM binding z-score [4] | PBM binding z-score [5] | PBM binding z-score [6] | PBM binding z-score [7] | PBM binding z-score [8] | PBM binding z-score [9] | PBM binding z-score [10] | PBM binding z-score [11] | PBM binding z-score [12] | PBM binding z-score [13] | PBM binding z-score [14] | PBM binding z-score [15] | PBM binding z-score [16] | PBM binding z-score [17] | PBM binding z-score [18] | PBM binding z-score [19] | PBM binding z-score [20]
CGTCCAAGGTCAAGGTCAGTGAGAGAGACTCGAA | 7.65 | 5.63 | 1.24 | 4.59 | 0.615 | 6.05 | 6.16 | 6.13 | 2.58 | 4.79 | 3.51 | 4.84 | 1.23 | 2.41 | 3.47 | 4.79 | 1.08 | 5.05 | 1.59 | 5.69
CCTGCTAGGTCAATGGTCAGCTATAGCAGCTCGC | 2.7 | 2.23 | 0.0531 | 1.44 | 0.0202 | 3.06 | 4.45 | 4.91 | 2.6 | 4.71 | 4.67 | 3.79 | -0.186 | -0.414 | 1.14 | 0.849 | -0.745 | 1.57 | -0.658 | 3.75
TCATATAGCTAATACAGGTGAAAGTCGGCATCTA | 0.322 | 0.835 | 0.0705 | 0.543 | -0.0868 | 1.17 | 0.706 | 1.77 | 3.13 | 2.35 | 1.68 | 0.828 | 0.761 | 0.528 | 0.511 | 0.475 | -0.0901 | 0.626 | 0.67 | 0.139
CGTCCAAGGTCATAGGAGATCAGTGAAGACAGAT | 6.93 | 5.5 | 1.32 | 3.92 | 0.511 | 5.4 | 4.74 | 4.9 | 2.45 | 3.71 | 3.22 | 3.43 | 1.2 | 0.671 | 2.99 | 4.44 | 1.37 | 4.47 | 0.926 | 4.89

— the supplement of paper PMC6555819
